Source: PubChem
ELG1 DNA repair: ELG1-dependent DNA repair inhibition | AID 504467 | Potency, µM (top dose mostly 46.1 µM), for inactives: top-dose activity change, negative = inhibition, actives largely listed as inhibitors | actives 2.3% (n = 330,000) | HEK293T ELG1-luciferase reporter, luminescence, 16 h; DNA damage induced by 5-fluorouridine; further: on the % scale 0 is the no-effect control and ±100 the full control effect; nearly all actives have a fitted effect of over 55% in size
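Step one: seed 2,000 cells per well. Step two: pin-transfer compound or DMSO alongside 5-fluorouridine. Step three: incubate 16 hr, 37 °C, 5% CO2. Step four: add ONE-Glo, wait 30 min, read luminescence.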
VP16 counter: Gal4-VP16 reporter inhibition counter-screen. AID 2546. actives 3.5% (n = 310,000). Drosophila S2 Gal4-VP16 UAS-luciferase, luminescence, 20 h. Potency, µM (series often up to 53.6 µM), for inactives: top-dose activity, negative = inhibition, most hits filed as inhibitors;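 further: Gal4-VP16 expression switched on by copper sulfate through the metallothionein promoter; on the % scale 0 is the no-effect control and ±100 the full control effect; nearly all actives have a fitted effect of over 50% in size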
SW480 rerep: DNA re-replication induction in SW480 cells. SW480 DNA re-replication, Hoechst DNA content imaging, 48 h. Potency, µM (top dose mostly 46.1 µM), without a hit: top-dose re-replication activation, usual class: activators. actives 1.8% (n = 340,000). AID 624297; further: % of control where 0% means no effect; nearly all actives have a fitted effect of over 55% in size
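SW480 cells exposed to compounds for 48 hr at 37 C, 5% CO2, then Hoechst-stained 40 min. Nuclear DNA content imaged by fluorescence scanning (405 nm excitation, 500-530 nm emission); re-replication scored as increased high-intensity nuclei.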
MCF10A rerep: inducers of DNA re-replication in MCF 10A breast cells. MCF 10A DNA re-replication, Hoechst nuclear intensity, 48 h. actives 2.9% (n = 350,000). Potency, µM (top dose mostly 46.1 µM), inactives show at the top dose activity, positive = re-replication, actives largely listed as activators. AID 624296; further: % of control where 0% means no effect; nearly all actives have a fitted effect of over 50% in size
RORgamma inh: blocks mouse ROR gamma transcriptional activity; Drosophila S2 Gal4-RORgamma UAS-luciferase reporter, 20 h; actives 5.4% (n = 310,000); Potency, µM (series often up to 53.6 µM), inactives show at the top dose activity change, negative = inhibition, actives largely listed as inhibitors; AID 2551; P51450; further: on the % scale 0 is the no-effect control and ±100 the full control effect; nearly all actives have a fitted effect of over 60% in size
Target sequence (P51450 whole entry, looked up, the tested form may be a part): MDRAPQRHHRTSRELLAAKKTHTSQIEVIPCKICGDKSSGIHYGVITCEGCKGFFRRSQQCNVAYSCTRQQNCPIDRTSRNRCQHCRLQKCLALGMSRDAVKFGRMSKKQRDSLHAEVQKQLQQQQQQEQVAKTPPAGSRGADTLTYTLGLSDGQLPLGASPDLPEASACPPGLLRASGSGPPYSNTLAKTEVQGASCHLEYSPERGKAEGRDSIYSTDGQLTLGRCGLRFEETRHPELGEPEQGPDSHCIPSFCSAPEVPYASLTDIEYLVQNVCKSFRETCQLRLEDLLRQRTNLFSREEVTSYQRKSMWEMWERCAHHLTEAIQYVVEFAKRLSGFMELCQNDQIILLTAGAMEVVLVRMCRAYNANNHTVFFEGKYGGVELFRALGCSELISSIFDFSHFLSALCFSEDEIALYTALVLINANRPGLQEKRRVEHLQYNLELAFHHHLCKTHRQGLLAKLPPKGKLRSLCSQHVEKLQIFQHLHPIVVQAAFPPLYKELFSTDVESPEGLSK
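Luciferase reporter read in Schneider cells carrying Gal4-RORγ (mouse) and UAS-Photinus luciferase; cells given compound 1 h before 700 uM copper sulfate induction, then incubated 20 h at ambient temperature.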
An asterisk follows results filed as active; u = inconclusive; x = no result given; [ ] = another dose, or the depositor's remark. In the library only some 10% were active in any assay of this set; here they are far more common. The call rests on the fitted dose curve; in most records, active means well fitted curve in the direction sought with a large enough effect; inconclusive means small, poorly fitted or top-dose-only effect, or another doubt; inactive means no such curve, though single readings can be large; an effect the other way counts as inactive or inconclusive. Potency means the concentration at half of the fitted maximal effect.

SMILES | ELG1 DNA repair | VP16 counter | SW480 rerep | MCF10A rerep | RORgamma inh
COC(=O)c1ccc2c(=O)n(CCN3CCOCC3)c(SCC(=O)Nc3ccc(C)cc3)nc2c1 | u | -0.6% | -2.4% | -2.5% | u
CCn1cc(CNC(=O)C2CCC(=O)N(CCc3cccc(F)c3)C2)cn1 (stereo unspecified) | 3.5% | x | -3.2% | u | x
CCc1nnc(NC(=O)C2Cc3ccccc3CN2S(=O)(=O)c2cccs2)s1 (stereo unspecified) | u | x | -0.9% | 0.1% | -19.2%[0.365 µM]
Cc1cc(C)cc(-n2ncc3c2CCCC3NC(=O)CCN2Cc3ccccc3C2=O)c1 (stereo unspecified) | u | -1.9% | 0.9% | 0.1% | 7.7%
Cc1ccc(C2=NOC(C)(c3sc(-c4ccc(Cl)cc4)nc3C)C2)cc1 (stereo unspecified) | x | x | -35.9%[9.22 µM] | 0.6% | x
CCCNC(=O)NC(=O)COC(=O)CNS(=O)(=O)/C=C/c1ccccc1 | 8.0% | 4.3% | 2.8% | 10.7% | -16.3%
COc1ccccc1N=c1oc2cc(O)ccc2cc1C(N)=O | u | -22.9% | 11.2µM* | 18.4µM* | u
CCOC(=O)c1cc(C(C)(C)C)oc1CNC(=O)c1c(C)oc2c1CCCC2 | u | -17.8% | 20.0% | 20.6µM* | 93.8%
CC1(C(=O)NC(=S)NNC(=O)c2ccncc2)CCCCC1 | -3.3% | 12.6µM* | 9.2µM* | 11.3% | 5.01µM*
Cc1scc(C(=O)NNC(=S)NCC2CCCO2)c1-c1ccccc1 (stereo unspecified) | -15.9% | -7.2% | -0.5% | -0.5% | 7.94µM*
O=C(CSc1nc(CCC2CCCC2)nc2ccccc12)NCc1ccc2c(c1)OCO2 | u | u | -2.7% | 10.3µM* | 15.8µM*
BrC(=C\c1ccccc1)/C=N/n1cnnc1 | u | u | 22.8% | 16.4µM* | 7.08µM*
CCOC(=O)C1CCCN(C(=O)C2CCN(S(=O)(=O)c3c(C)noc3/C=C/c3ccccc3F)CC2)C1 (stereo unspecified) | u | -1.7% | 3.7% | u | -1.2%
S=C(Nc1ccccc1)N1N=C(c2cccs2)CC1c1cccs1 (stereo unspecified) | 12.4% | -5.3% | 8.1% | -6.2% | u
CC(Sc1nc2c(N)ncnc2n1CCOc1ccccc1)C(=O)O (stereo unspecified) | 25.1% | 3.7% | -15.2% | 14.9% | -0.9%
CCc1nnc2sc(-c3ccc(NC(=O)c4ccc5c(c4)OCCO5)cc3)nn12 | 5.8µM* | -2.6% | 0.1% | -5.7% | 33.0%
Cc1cc(C)nc(N/C(=N\S(=O)(=O)Cc2ccccc2)Nc2ccccc2Br)n1 | u | -23.6% | u | 4.11µM* | -21.3%
O=C(CSC(=S)N1CCCC1)c1ccccc1 | u | u | 6.4% | -37.0% | 10µM*
O=c1[nH]c(/C=C/c2ccccc2F)nc2ccccc12 | u | -16.0% | 3.66µM* | 8.2µM* | -44.9%
COc1ccc(CCn2c(-c3ccco3)nc3ccccc3c2=O)cc1OC | 10.3µM* | 9.8% | 8.6% | u | 17.6%
CCCS(=O)(=O)c1nc(S(=O)(=O)c2ccc(C)cc2)c(N2CCN(CCO)CC2)s1 | 1.0% | -24.3% | -2.2% | -3.2% | 0.9%
O=C(Nc1nc2cc3c(cc2s1)OCCO3)c1ccco1 | u | 6.31µM* | u | u | 2.51µM*
CCC1Sc2ccc(S(=O)(=O)CCC(=O)NC3CCCCCC3)cc2NC1=O (stereo unspecified) | u | -12.1% | -7.9% | 0.8% | u
Cc1cccc(CCNC(=O)c2cccc(N3CCCC3=O)c2)c1 | u | -14.5% | -3.6% | 1.0% | 10µM*
CC(=O)N1CCC2(CCCN(c3cccc(-c4ccccc4)c3)C2)CC1 | x | -10.0% | x | x | 0.7%
Cc1ccc(Oc2ncccc2N)c2c1CCC2 | 26.0% | 7.2% | u | -6.7% | -2.1%
COc1ccc(NC2CCCN(C(=O)CCN3CCOCC3)C2)cc1 (stereo unspecified) | 9.1% | u | -5.6% | -13.7% | 21.4%
COc1ccc(CCn2c(=N)c(C(=O)NC3CCCC3)cc3c(=O)n4cccc(C)c4nc32)cc1 | -2.4% | -0.3% | u | 248.3% | -16.0%
